Results with a measured potency or affinity are listed apart. Inconclusive results are not listed. A number with no mark means an inactive call.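 The calls were made as follows: active = signal loss with fitted half-maximal concentration at or below twice the top valid tested dose in every test run; inconclusive = runs disagree, flat 30 to 70% signal loss, or poor fit; inactive = all runs flat, opposite direction, or potency beyond limit.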
Test: HEK293T cytotoxicity, dose response, cytotoxicity control for miR-122 modulator project, cell-based, inhibitor set, cherry-pick, set 2 (AID 720697);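 also: 0% = median of neutral control wells and -100% = MG132 positive control wells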
Settings: HEK293T viability, CellTiter-Glo luminescence, 48 h; series mostly up to 26 µM; activity change, negative = cytotoxicity: at the top concentration

| SMILES | activity change, negative = cytotoxicity [%] |
| --- | --- |
| COCC(=O)NC[C@H]1N[C@H](CO)[C@H]1c1ccc(C2=CCCC2)cc1 | 55.1 |
| CCCCC(=O)OCC(=O)c1[nH]c(C)c(C(=O)OCC)c1C | 58.2 |
| CC(=O)Nc1ccc2c(c1)C(=O)N(C)[C@H]1CC[C@H](CC(=O)Nc3ccccc3Cl)O[C@@H]1CO2 | 111 |

Reference: PubChem BioAssay AID720697 (Broad Institute, 2013)
